Screening data: PubChem BioAssay, The Scripps Research Institute Molecular Screening Center
FBW7 act: activators of human E3 ligase FBW7; Q969H0; 650,000 tested, 0.13% active; AlphaScreen FBW7–phospho-cyclin E peptide binding, activator screen; normalized activity (activation), % at 26.1 µM; in the data active means normalized activity above about 1.9%;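 further: purified mutant Fbw7 with reduced substrate affinity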
Target sequence (Q969H0 whole entry, looked up): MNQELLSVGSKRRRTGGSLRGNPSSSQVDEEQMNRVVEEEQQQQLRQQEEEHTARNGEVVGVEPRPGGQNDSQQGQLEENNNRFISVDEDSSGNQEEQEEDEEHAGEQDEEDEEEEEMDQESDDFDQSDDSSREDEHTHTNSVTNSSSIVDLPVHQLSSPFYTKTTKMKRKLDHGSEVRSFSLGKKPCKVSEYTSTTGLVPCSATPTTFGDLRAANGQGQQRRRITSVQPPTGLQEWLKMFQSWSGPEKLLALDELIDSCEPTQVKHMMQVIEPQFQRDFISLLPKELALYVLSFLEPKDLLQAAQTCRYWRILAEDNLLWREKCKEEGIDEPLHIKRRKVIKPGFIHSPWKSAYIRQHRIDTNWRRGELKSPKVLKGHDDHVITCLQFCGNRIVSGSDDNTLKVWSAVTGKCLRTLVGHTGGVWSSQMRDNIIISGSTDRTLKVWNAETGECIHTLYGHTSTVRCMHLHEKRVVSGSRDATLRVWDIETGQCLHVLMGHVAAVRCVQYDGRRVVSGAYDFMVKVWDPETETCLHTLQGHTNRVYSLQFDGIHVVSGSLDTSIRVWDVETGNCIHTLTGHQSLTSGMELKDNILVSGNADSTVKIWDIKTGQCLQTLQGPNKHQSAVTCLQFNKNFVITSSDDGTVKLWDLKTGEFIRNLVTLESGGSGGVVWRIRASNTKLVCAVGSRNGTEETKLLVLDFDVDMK
TEAD-YAP block: TEAD-YAP interaction inhibition; HEK-TIYL cells, TEAD-Gal4/YAP UAS-luciferase luminescence; AID 1259422; inhibition, % at 9.12 µM; 640,000 tested, 1.4% active; in the data active means inhibition above about 32%
MITF inh: human MITF inhibition, primary screen; AlphaScreen MITF homodimerization, bead proximity signal; O75030; 650,000 tested, 0.91% active; inhibition, % at 2.6 µM; in the data active means inhibition above about 50%
GPR151 activ: activates the human receptor GPR151; Q8TDV0; activation, % at 11.2 µM; PathHunter beta-arrestin GPR151 cells, luminescence; AID 1508602; 650,000 tested, 1% active; in the data active means activation above about 4.9%
Large screens that a line does not name were inactive. In the library only some 3.5% were active in any assay of this set; here they are far more common.

COc1ccc(-c2ccc(C)c(NC(=O)c3c(OC)cccc3OC)c2)nn1	none
COc1ccc(NC(=O)c2ccc(NC(=O)Cn3c(C)csc3=O)cc2)cc1	none
C=CCNC(=O)c1ccc(S(=O)(=O)c2ccc(F)cc2)c([N+](=O)[O-])c1	TEAD-YAP block 34
CCCCC(=O)Nc1ccc(Nc2nc(C)cc(N3CCCC3)n2)cc1	TEAD-YAP block 65
COCCNc1ccnc2c(-c3ccc4c(c3)OCO4)cnn12	TEAD-YAP block 51
CCOC(=O)Cn1cc(/C=C2/C(=O)N(c3cccc(C(=O)O)c3)N=C2C)c2ccccc21	MITF inh 51
Cc1nc(N2CCC(C(=O)O)CC2)c2oc3ccccc3c2n1	none
CCc1ccc(/C=N\NC(=O)C2CC(=O)N(c3ccc(OC)cc3)C2)cc1 (stereo not given)	TEAD-YAP block 47
Clc1ccc2nc(-c3ccc4c(c3)OCO4)cn2c1	TEAD-YAP block 73
COc1ccc(C2CC(=O)C3=C(C2)NC(C)=C(C(=O)OC(C)C)C3c2cccc(C)c2)cc1OC (stereo not given)	TEAD-YAP block 52.2
COc1ccc(C)cc1NC(=O)CNC(=O)c1nn(-c2ccc(OC)c(OC)c2)c(=O)c2ccccc12	TEAD-YAP block 35
Cc1ccc(NC(=O)Nc2nnc(-c3ccc(C(C)(C)C)cc3)s2)cc1	none
COc1ccccc1N1CCN(c2c(-c3ccccc3)c(=O)c2=O)CC1	TEAD-YAP block 67
O=C1N/C(=C/c2cccc(F)c2)C(=O)N1Cc1ccc(Br)cc1	TEAD-YAP block 55
Cn1c2ccncc2c2cc([N+](=O)[O-])ccc21	TEAD-YAP block 76
CCOc1cc(NC(=O)c2ccccn2)c(OCC)cc1NC(=O)CC	none
CC(Nc1cccc2ccccc12)C(=O)N/N=C/c1ccc(O)cc1 (stereo not given)	TEAD-YAP block 34
Cc1c(C(=O)OCCOC(C)C)[nH]c2c1C(=O)CC(c1cccs1)C2 (stereo not given)	TEAD-YAP block 51
CC1=CC(C)(C)N(S(=O)(=O)c2ccc(C)cc2)c2cc(C)c(C)cc21	TEAD-YAP block 65
CCOC1(OCC)N=C(N)C2(C#N)C(c3ccc(OC)c(OC)c3)C12C#N (stereo not given)	none
CC(C)(C)c1ccc(NC(=O)Nc2ccccc2[N+](=O)[O-])cc1	TEAD-YAP block 62.2
CC(=O)CSc1nnc(C)n1-c1ccc(N(C)C)cc1	none
c1cncc(CNc2nc(-c3csc4ccccc34)nc3nc[nH]c23)c1	none
Cc1cccc(NC(=O)CSc2nc(C)cc(C)c2C#N)n1	TEAD-YAP block 81
O=c1[nH]c2ccccc2c(=O)n1NC(=S)NC1CC2CCC1C2 (stereo not given)	none
O=C(Nc1ccc2c(c1)OCCO2)c1ccccc1O	TEAD-YAP block 56.5
O[N+]1=CC=CCC1=S.On1ccccc1=S.[Zn]	TEAD-YAP block 100
c1ccc(-c2cnc(SCCN3CCOCC3)n2CC2CCCO2)cc1 (stereo not given)	MITF inh 57
CCOC(=O)c1c(NC(=O)COc2ccccc2)sc2c1CCN(C(=O)OCC)C2	none
Clc1ccc2nc(-c3ccccc3)cn2c1	TEAD-YAP block 77
COCC(=O)N1CCN(Cc2csc(-c3ccccc3)n2)CC1	none
O=C(N/N=C/c1ccccc1O)c1ccccc1O	TEAD-YAP block 37
COc1cccc(/C=N/NC(=O)c2ccccc2C)c1O	none
COc1ccc(-c2cc(C(=O)N/N=C\c3ccc(N(C)C)cc3)[nH]n2)cc1	TEAD-YAP block 44.7
O=c1nc(N/N=C/c2ccccc2Cl)cn[nH]1	none
CCOC(=O)C1=C(C)Nc2nnnn2C1c1ccc(OC)c(OC)c1 (stereo not given)	none
COc1cc2nc(Nc3nc4ccccc4n3C)nc(Nc3cc(OC)c(OC)c(OC)c3)c2cc1OC	none
COc1cccc(CC(C2CCN(Cc3ccccn3)CC2)N(C)C(=O)c2ccco2)c1 (stereo not given)	none
COc1cc(-c2cnc3ccc(NCCc4cccnc4)nn23)cc(OC)c1OC	none
CCn1c(SCC(=O)Nc2ccccc2N2CCOCC2)nnc1-c1ccccc1C	none
CC(C)c1ccc(OCc2cccc(C(=O)NCCN(C)C)c2)cc1	TEAD-YAP block 86
Cc1c(NC(=O)Nc2cccc(Cl)c2)cccc1[N+](=O)[O-]	none
Cc1ccc(OCCn2cc(/C=C(\C#N)C(N)=O)c3ccccc32)cc1	none
CC(C)n1cnc2c(NCc3nc4ccccc4[nH]3)nc(N3CCCC3CO)nc21 (stereo not given)	TEAD-YAP block 72
O=C(Cn1cnc2ccccc21)N1CCC(Cn2cccn2)CC1	none
O=C(NCCc1ccc(O)cc1)c1cccc(Nc2ccc(N3CCOCC3)cc2)n1	TEAD-YAP block 56.8
CCN(CC)c1ncnc(N)c1[N+](=O)[O-]	TEAD-YAP block 63
Cc1ccccc1C(=O)Nc1ccc(-c2ccc([N+](=O)[O-])cc2)cc1	none
Cn1cc(-c2nc(Nc3ccc(-n4cnc(N5CCC(O)CC5)n4)cc3)ncc2F)cn1	TEAD-YAP block 85.2
Cc1ncn(-c2ccc(Nc3nccc(-c4ccc(S(C)(=O)=O)c(N5CCCC(O)C5)c4)n3)cc2)n1 (stereo not given)	none
CCOc1ccc(CCNC(=O)c2cc([N+](=O)[O-])ccc2Cl)cc1OCC	TEAD-YAP block 39
Cn1c(C(=O)NCCCN2CCCC2)cc2sccc21	none
Cc1ccc(NC(=O)CN2CCC(C(=O)NCc3ccccn3)CC2)cc1	none
O=C(Nc1cccc(Br)c1)Nc1nnc(N2CCCCCC2)s1	none
CC1=CC(C)(C)N(S(=O)(=O)c2ccc(C)cc2)c2c(C)cc(C)cc21	TEAD-YAP block 36
OCc1cccc(-c2cnn3c(NCc4ccccn4)ccnc23)c1	TEAD-YAP block 77
O=C1CC(c2ccccc2)N=C(SCC(=O)Nc2cccc(Cl)c2)N1 (stereo not given)	none
CCOC(=O)c1c(-c2ccccc2)csc1NC(=S)NC(=O)N(C)C	none
NC(=O)C[C@H](NC(=O)c1ccc(Cl)cc1)C(=O)O	none
CCOCC(=O)Nc1cc(-c2cn3nc(OC)ccc3n2)ccc1F	TEAD-YAP block 68
Cc1ccccc1C(=O)Nc1ccc2nc(NC(=O)c3ccccc3C)sc2c1	TEAD-YAP block 55
COc1ccc(/C=C2/NC(=S)NC2=O)cc1O	TEAD-YAP block 40
CCOC(=O)C1=C(C)N=c2s/c(=C\c3ccc(-c4ccc(C(=O)O)cc4)o3)c(=O)n2C1c1ccccc1OC (stereo not given)	none
Cc1ccc(C(=O)Nc2ccc3c(c2)OCCO3)c(C)c1	TEAD-YAP block 88.9
COc1ccc(O)c(/C=N/NC(=O)c2ccccc2O)c1	TEAD-YAP block 65
O=C(O)c1ccccc1Nc1cccc(OCc2ccc3ccccc3n2)c1	TEAD-YAP block 46
CCOC(=O)c1c(Cl)nc(C)c(Cl)c1Cl	none
COc1cc(NS(=O)(=O)c2ccc(Cl)cc2)c(OC)cc1Br	TEAD-YAP block 34
Cc1ccc(C2CC(c3cccs3)=NN2C(=O)CSc2nnc(CNC(=O)c3ccco3)n2-c2cccc(C)c2C)cc1 (stereo not given)	none
CCn1c2ccccc2c2cc(CN3CCN(C(=O)c4c(OC)cccc4OC)CC3)ccc21	none
COc1ccc(Cl)cc1NC(=O)CN1C(=O)CC(c2ccco2)Sc2ccccc21 (stereo not given)	TEAD-YAP block 45
COc1ccc(N=CC2=C(O)c3ccccc3C2=O)cc1	TEAD-YAP block 43
